BoNT A protease: BoNT A light chain protease inhibition. hit rate 0.17% among 360,000. multiplex microsphere protease substrate cleavage, flow cytometry. inhibition, % at 10 µM; also: plate controls were buffer without enzyme for full effect and enzyme alone for no effect
BJeLR lethal: kills HRASV12-expressing BJeLR cells; BJeLR (HRASV12) viability, CellTiter-Glo ATP luminescence, 48 h; inhibition, % (test concentration not listed); hit rate 0.17% among 300,000; AID 1554; in the data active = inhibition above about 50%; inconclusive = no clear call, values can overlap the other calls
BoNT F protease: blocks Botulinum neurotoxin F light chain protease; hit rate 0.22% among 360,000; inhibition, % at 10 µM; Multiplex microsphere protease cleavage assay, flow cytometry; in the data active = inhibition above about 35%, passing the limit was not always enough; inconclusive = no clear call, values can overlap the other calls; also: plate controls were buffer without enzyme for full effect and enzyme alone for no effect
3CLpro inhibitor: SARS-CoV 3CLpro protease inhibition; P0C6X7; recombinant SARS-CoV 3CLpro, quenched FRET peptide cleavage; inhibition, % at 6 µM; hit rate 0.14% among 290,000; in the data active = inhibition above about 12%
Anthrax LF prot: anthrax lethal factor protease inhibition. multiplex microsphere protease cleavage assay, LF. inhibition, % at 10 µM. hit rate 0.12% among 360,000. AID 588501; also: plate controls were buffer without enzyme for full effect and enzyme alone for no effect
Target sequence (P15917 whole entry, looked up): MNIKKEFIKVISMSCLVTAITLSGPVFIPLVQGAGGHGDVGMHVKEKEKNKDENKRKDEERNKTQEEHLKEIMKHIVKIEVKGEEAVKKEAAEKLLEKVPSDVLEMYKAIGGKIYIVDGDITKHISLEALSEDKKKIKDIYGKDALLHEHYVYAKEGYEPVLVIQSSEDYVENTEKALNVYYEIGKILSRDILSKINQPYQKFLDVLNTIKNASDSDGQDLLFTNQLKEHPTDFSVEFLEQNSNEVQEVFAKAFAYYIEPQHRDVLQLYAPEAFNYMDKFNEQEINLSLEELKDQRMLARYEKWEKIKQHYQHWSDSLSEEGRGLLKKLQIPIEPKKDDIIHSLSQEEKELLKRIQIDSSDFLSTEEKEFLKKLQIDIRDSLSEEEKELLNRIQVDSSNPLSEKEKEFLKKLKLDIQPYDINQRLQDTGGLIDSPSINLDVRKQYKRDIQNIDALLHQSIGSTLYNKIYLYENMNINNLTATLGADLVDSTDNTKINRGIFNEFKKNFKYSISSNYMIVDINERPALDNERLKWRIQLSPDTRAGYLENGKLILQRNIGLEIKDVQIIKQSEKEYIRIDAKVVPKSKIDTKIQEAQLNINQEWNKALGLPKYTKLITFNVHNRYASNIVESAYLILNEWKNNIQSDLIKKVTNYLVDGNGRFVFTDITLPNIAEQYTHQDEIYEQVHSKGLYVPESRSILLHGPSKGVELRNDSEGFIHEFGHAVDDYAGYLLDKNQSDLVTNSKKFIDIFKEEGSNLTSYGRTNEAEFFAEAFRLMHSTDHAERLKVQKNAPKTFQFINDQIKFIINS
Autofluor counter: counter-screen for toxin protease inhibitors: compound fluorescence | compound autofluorescence counterscreen, microsphere flow cytometry; active compounds read high | fluorescence intensity (no concentration beside the values) | hit rate 3.1% among 360,000 | AID 624483; in the data active = fluorescence intensity above about 16000; inconclusive = no clear call, values can overlap the other calls
The depositor's hits bear a star. This is a sample that favours compounds with a hit; in the whole collection about 3.6% have one here. Rule as the data show it, unless noted: active = inhibition above about 30%; inconclusive = no clear call, values can overlap the other calls; inactive = below that.

What do the screens show for `Cc1ccc(NC(=O)c2ccccc2N(C)S(C)(=O)=O)cc1C`?
BoNT A protease: 1; BJeLR lethal: -3; BoNT F protease: -3; 3CLpro inhibitor: 3; Anthrax LF prot: -2; Autofluor counter: 23559*

How did CCN1C(=O)/C(=C/C=C2/Sc3ccc4ccccc4c3N2CCO)SC1=S do in these assays?
BoNT A protease: 63*; BJeLR lethal: 11; BoNT F protease: 36*; 3CLpro inhibitor: -1; Anthrax LF prot: 52*; Autofluor counter: 6919

How did CN(CC(=O)Nc1nc2ccccc2s1)S(=O)(=O)c1ccc(Br)cc1 do in these assays?
BoNT A protease: 3; BJeLR lethal: 4; BoNT F protease: 4; 3CLpro inhibitor: 6; Anthrax LF prot: 0; Autofluor counter: 21220*

What do the screens show for `CCOC(=O)c1c(C)c(C(=O)NC(C)COC)c(C)n1C` (stereo not given)?
BoNT A protease: inconclusive; BJeLR lethal: -4; BoNT F protease: -5; 3CLpro inhibitor: -5; Anthrax LF prot: -3; Autofluor counter: 17439*

What do the screens show for `COC(=O)CSc1nnc(-c2ccc(OC)c(OC)c2)o1`?
BoNT A protease: 0; BJeLR lethal: -7; BoNT F protease: -3; 3CLpro inhibitor: 3; Anthrax LF prot: 3; Autofluor counter: 4772

Results for COc1ccccc1-n1cc([C@@H]2C[C@H]3CN(c4ccccc4)C(=O)[C@]34CCCN24)cn1 ?
BoNT A protease: inconclusive; BJeLR lethal: 2; BoNT F protease: inconclusive; 3CLpro inhibitor: 1; Anthrax LF prot: inconclusive; Autofluor counter: 28945*

Results for Cc1ccccc1-c1nc(S(=O)(=O)c2ccc(Br)cc2)c(NCc2cccnc2)o1 ?
BoNT A protease: 1; BJeLR lethal: 0; BoNT F protease: 0; 3CLpro inhibitor: 1; Anthrax LF prot: -3; Autofluor counter: 20211*

Results for O=C(c1ccc(=O)oc1)N1CCN(C(c2ccccc2)c2ccccc2)CC1 ?
BoNT A protease: inconclusive; BJeLR lethal: 0; BoNT F protease: -4; 3CLpro inhibitor: 0; Anthrax LF prot: -3; Autofluor counter: 23517*

Results for CCN(CC)c1ccc(NC(=O)c2ccco2)c(C)c1 ?
BoNT A protease: 0; BJeLR lethal: 4; BoNT F protease: -1; 3CLpro inhibitor: -5; Anthrax LF prot: 2; Autofluor counter: 8082

What do the screens show for `Cn1cc([C@@H]2C[C@H]3CN(Cc4cccc(Cl)c4)C(=O)[C@]34CCCN24)c2ccccc21`?
BoNT A protease: 10; BJeLR lethal: 3; BoNT F protease: -20; 3CLpro inhibitor: 2; Anthrax LF prot: 4; Autofluor counter: 17603*

How did Cc1cc(NC(=O)CSc2nnc3ccc(-c4ccc(F)cc4)nn23)no1 do in these assays?
BoNT A protease: inconclusive; BJeLR lethal: 4; BoNT F protease: inconclusive; Anthrax LF prot: inconclusive; Autofluor counter: inconclusive

Results for O=C(Nc1ccc(N2CCOCC2)cc1)c1cccc(S(=O)(=O)N2CCCC2)c1 ?
BoNT A protease: -7; BJeLR lethal: -2; BoNT F protease: -8; 3CLpro inhibitor: -5; Anthrax LF prot: -4; Autofluor counter: 25105*

How did O=C(N/N=C/c1ccc(-c2ccccc2C(=O)O)o1)c1cccs1 do in these assays?
BoNT A protease: 0; BJeLR lethal: -6; BoNT F protease: -4; 3CLpro inhibitor: -2; Anthrax LF prot: -2; Autofluor counter: 2875

What do the screens show for `COc1cc(C2C(C#N)=C(N)Oc3cc(C)n(CCc4ccccc4)c(=O)c32)cc2c1OCO2` (stereo not given)?
BoNT A protease: 0; BJeLR lethal: 0; BoNT F protease: -18; 3CLpro inhibitor: -1; Anthrax LF prot: 1; Autofluor counter: 2999

What do the screens show for `COc1ccc2c(c1)c1nc3ccccc3nc1n2CCn1c(=O)oc2ccccc21`?
BoNT A protease: 1; BJeLR lethal: -15; BoNT F protease: 1; 3CLpro inhibitor: -2; Anthrax LF prot: 0; Autofluor counter: 16506*

How did Cc1cnc(C(=O)OCC(=O)N2CC(C)CC(C)C2)cn1 (stereo not given) do in these assays?
BoNT A protease: 0; BoNT F protease: -4; Anthrax LF prot: -7; Autofluor counter: 4520

What do the screens show for `O=C(NCc1ccccc1F)c1ccc(S(=O)(=O)Nc2cccc(C(F)(F)F)c2)cc1`?
BoNT A protease: 0; BJeLR lethal: 6; BoNT F protease: -3; 3CLpro inhibitor: 1; Anthrax LF prot: 0; Autofluor counter: 2187

Results for O=C(COC(=O)c1ccccc1NS(=O)(=O)c1cccs1)NC1CCCCC1 ?
BoNT A protease: 5; BJeLR lethal: 17; BoNT F protease: 45*; 3CLpro inhibitor: 0; Anthrax LF prot: 0; Autofluor counter: 2759

Results for CCN1C(=O)/C(=C\c2ccc(F)cc2)N=C1SCC(=O)NCc1ccco1 ?
BoNT A protease: 0; BJeLR lethal: -1; BoNT F protease: -9; 3CLpro inhibitor: 3; Anthrax LF prot: 2; Autofluor counter: 7522

Results for O=C(CC1C(=O)NCCN1C(=S)Nc1ccccc1)Nc1ccc2c(c1)OCCO2 (stereo not given) ?
BoNT A protease: -3; BJeLR lethal: 3; BoNT F protease: -5; 3CLpro inhibitor: -3; Anthrax LF prot: -2; Autofluor counter: 24623*

What do the screens show for `CCc1nnc(SCC(=O)Nc2ccc(N3CCN(S(C)(=O)=O)CC3)cc2)o1`?
BoNT A protease: 1; BJeLR lethal: 1; BoNT F protease: -2; 3CLpro inhibitor: -4; Anthrax LF prot: -10; Autofluor counter: 3680

What do the screens show for `O=c1[nH]c(Cc2ccccc2)nc2c1oc1ccccc12`?
BoNT A protease: 0; BJeLR lethal: 0; BoNT F protease: 1; 3CLpro inhibitor: -6; Anthrax LF prot: -1; Autofluor counter: 21955*

What do the screens show for `COc1ccccc1-c1c(C)oc2cc(OC(=O)c3ccco3)ccc2c1=O`?
BoNT A protease: inconclusive; BJeLR lethal: 14; BoNT F protease: -4; 3CLpro inhibitor: -1; Anthrax LF prot: 0; Autofluor counter: 20703*

How did Cc1cccc(C=Nc2ccccc2C(N)=O)c1 do in these assays?
BoNT A protease: -4; BJeLR lethal: 18; BoNT F protease: -5; 3CLpro inhibitor: -3; Anthrax LF prot: -6; Autofluor counter: 24521*

Results for CC(C)C[C@@H](CNCC(=O)[C@H](C)NC(=O)c1[nH]cnc1C(=O)N[C@H](CN)CC(C)C)NC(=O)c1nc[nH]c1C(=O)N[C@@H](C)C(=O)O ?
BoNT A protease: 0; BoNT F protease: -9; Anthrax LF prot: 3; Autofluor counter: 3743

Results for O=C(NCc1ccccc1Cl)[C@H]1CCCN1C(=O)[C@H]1CCCN1C(=O)c1cccs1 ?
BoNT A protease: 0; BoNT F protease: 2; Anthrax LF prot: -6; Autofluor counter: 5019

What do the screens show for `Cc1cc(Nc2ccccc2C(=O)O)nc2nc3ccccc3c(=O)n12`?
BoNT A protease: -1; BJeLR lethal: -4; BoNT F protease: -4; 3CLpro inhibitor: 2; Anthrax LF prot: -15; Autofluor counter: 16916*

Results for COc1ccccc1N1CCN(CCN2C(=O)CC(=C3c4ccccc4-c4ccccc43)C2=O)CC1 ?
BJeLR lethal: 8; 3CLpro inhibitor: 0

Screening results: PubChem BioAssay, several laboratories
